Consider 37 compounds from PubChem BioAssay (NCI).

SMILES strings stand for the structures. This is part of a sample that, as a whole, favours compounds with a hit. Of some 83,000 tested, about 20% had one in any assay.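 Note: values are percent growth. 100 is the growth of untreated cells, values between 100 and 0 indicate rising inhibition; between -100 and 0 indicates cell death.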 Calls of active or inactive are those of the source. Rule for the calls: active = growth percent below 10; inactive = the rest.

One assay relates to CAKI-1 renal. Briefly: NCI-60 one-dose screen, 48 h (100 = growth as untreated, 0 = no growth, -100 = all killed). The conditions noted are these: 10 µM unless noted.
For the compound `COc1ccc(-c2cc(-c3cc(OC)ccc3OC)nc(SCC(=O)c3ccccc3)c2C#N)cc1`, the growth is 95.3% (inactive).

For `Cc1ccc(Cl)c(NS(=O)(=O)c2ccc(-c3cnc(C4CC4)o3)cc2)c1`, the growth was 36.6% (inactive). Regarding `COc1cccc(-c2nn(-c3ccccc3)cc2-c2ccnc(NCCNC(=O)c3ccccc3)c2)c1`, the growth was 68% (inactive). On the same count and under the same terms, for `Cc1cc(N2CCCC2)nc(NCc2cc(Nc3ccnc4cc(Cl)ccc34)ccc2F)n1` the value was 28.5% (inactive); for `COc1cccc(-c2nn(-c3ccccc3)cc2-c2ccnc(NCCNC(=O)Nc3ccccc3)c2)c1`, 64.9% (inactive).

On to `CC(C)CCC[C@@H](C)[C@H]1CC[C@H]2[C@@H](Nc3ccc(O)cc3)CCC[C@]12C`, for which the growth is 37.7% (inactive).

As for `COc1cc(-c2nn(-c3ccccc3)cc2-c2ccnc(NCCNS(=O)(=O)c3ccc(Cl)cc3)n2)ccc1Cl`, the growth is 28.9% (inactive). Regarding `CCCCn1c(=O)c2c(nc3n2CCCN3CCc2ccc(OCC(=O)NCCN(CC)CC)cc2)n(CCCC)c1=O`, the growth was 77.6% (inactive). Consider `COC(=O)CCC1=C(C)C2=NC1=CC1=NC(=CC3=NC(=Cc4[nH]c(/c(=C(/C)O)c4C)=C2)C(C(C)=O)=C3C)C(C)=C1CCC(=O)OC`, for which the growth was 98.8% (inactive). Same read-out and setting: the figure for `N[C@@H](CCCCNCC(=O)O)C(=O)O` is 96.9% (inactive); for `O=C(c1ccc(Nc2nccc(NCCCCNc3ccnc4cc(Cl)ccc34)n2)cc1)N1CCCCC1` it is 86.1% (inactive); for `Cc1ccc(NCCN(C)C)c2c(=O)c3ccccc3sc12` it is -20% (active). Turning to `Cc1cc(NCCCCNc2ccnc3cc(Cl)ccc23)nc(Nc2ccc(C(=O)N3CCCC3)cc2)n1`, the growth was 97.1% (inactive).

Take `CC(C)(C)n1cc(-c2ccnc(NCCCNS(=O)(=O)c3ccccc3)c2)c(-c2ccccc2)n1`: the growth was 80.9% (inactive). For the compound `Fc1ccc(CNc2c3ccccc3nc3ccccc23)cc1F`, the growth is 25.3% (inactive). As for `c1c[nH]c(CNC2CCCCC2)c1`, the growth is 96.1% (inactive). The same measure, in the same setting: for `COc1cccc(-c2nn(-c3ccccc3)cc2-c2ccnc(NCCNC(=O)Nc3cccc(C(F)(F)F)c3)c2)c1` the value was 25.7% (inactive). `O=C(NCCCNc1cc(-c2cn(-c3ccccc3)nc2-c2cccc(O)c2)ccn1)c1ccc(F)cc1`: the growth was 12.4% (inactive). Still for that read-out and setting: the figure for `Cc1cc(NCc2cc(Nc3ccnc4cc(Cl)ccc34)ccc2F)nc(Cl)n1` is 56.5% (inactive); for `NC(=O)c1ccc[n+](Cc2ccc(Cl)cc2Cl)c1` it is 107% (inactive); for `Cc1cc(Cl)nc(NCc2cc(Nc3ccnc4cc(Cl)ccc34)ccc2F)n1` it is 75.3% (inactive).

Consider `COc1ccc(-c2ccc3c(c2)sc2nc(-c4ccc(F)cc4)cn23)cc1`, for which the growth was 100% (inactive).

On to `O=C(NCCCNc1cc(-c2cn(-c3ccccc3)nc2-c2cccc(O)c2)ccn1)c1ccccc1`, for which the growth is 37.3% (inactive). Consider `FC(F)(F)c1cc(Nc2ccc3cc(OCCCN4CCOCC4)ccc3n2)ccc1Cl`, for which the growth was 86.1% (inactive). As to `COC(=O)[C@]12CC[C@@H](C)[C@H](C)[C@@H]1C1=CC[C@@H]3[C@@]4(C)C(C=O)=C[C@@](C)(COC(C)=O)C4=CC[C@@]3(C)[C@]1(C)CC2`, the growth is 13.7% (inactive).

The subject of another assay is A498 renal. Described as above. The conditions noted are these: 10 µM unless noted.
On to `COC(=O)[C@]12CC[C@@H](C)[C@H](C)[C@@H]1C1=CC[C@@H]3[C@@]4(C)C(C=O)=C[C@@](C)(COC(=O)c5ccco5)[C@@H]4C(=O)C[C@@]3(C)[C@]1(C)CC2`, for which the growth is 65.5% (inactive).

Regarding `COc1cccc(C(=O)NCCNc2cc(-c3cn(-c4ccccc4)nc3-c3cccc(OC)c3)ccn2)c1`, the growth is 59% (inactive). Take `O=C(O)C1CCC(=O)N1C(=O)OCc1ccccc1` (configuration not stated): the growth is 123% (inactive). `Cc1cc(NCc2cc(Nc3ccnc4cc(Cl)ccc34)ccc2F)nc(N2CCCC2)n1`: the growth was 59.2% (inactive). The same measure, in the same setting: the figure for `COC(=O)[C@]12CC[C@@H](C)[C@H](C)[C@@H]1C1=CC[C@@H]3[C@@]4(C)C(C=O)=C[C@@](C)(COC(=O)c5ccco5)C4=CC[C@@]3(C)[C@]1(C)CC2` is 22.2% (inactive). As for `CC(CCc1ccc(Cl)c(Cl)c1)NCc1ccc(C(C)(C)C)cc1` (configuration not stated), the growth was 90.8% (inactive).

For `Cc1ccc2nc3ccccc3c(NCc3ccccc3)c2c1`, the growth was 11.4% (inactive).

On to `COc1cc(-c2nc(N3CCN(C)CC3)c3ccccc3n2)cc(OC)c1OC`, for which the growth was 21.6% (inactive). Turning to `CCn1c(C)nc2cc(C(N)=O)ccc21`, the growth is 107% (inactive).

As to `CN(C)CC1C(=O)O[C@H]2[C@H]1CC/C(COC(=O)c1cc3ccccc3[nH]1)=C\CC[C@@]1(C)O[C@@H]21` (some centres not stated), the growth was 5.21% (active). As to `CN1CCN(CCCOc2ccc3nc(Nc4ccc(F)c(F)c4)ccc3c2)CC1`, the growth is 33.4% (inactive). The same measure, in the same setting: for `COc1cccc(-c2nn(-c3ccccc3)cc2-c2ccnc(NCCCNC(=O)c3cccc(C(F)(F)F)c3)c2)c1` the value was 43.6% (inactive). As for `COc1ccc(-c2cc(-c3cc(OC)ccc3OC)nc(SCC(=O)c3ccccc3)c2C#N)cc1`, the growth was 93.9% (inactive). In the case of `Cc1ccc(Cl)c(NS(=O)(=O)c2ccc(-c3cnc(C4CC4)o3)cc2)c1`, the growth is -5.72% (active). For the compound `COc1cccc(-c2nn(-c3ccccc3)cc2-c2ccnc(NCCNC(=O)c3ccccc3)c2)c1`, the growth is 46.6% (inactive).

As for `Cc1cc(N2CCCC2)nc(NCc2cc(Nc3ccnc4cc(Cl)ccc34)ccc2F)n1`, the growth is -25.2% (active).

In the case of `COc1cccc(-c2nn(-c3ccccc3)cc2-c2ccnc(NCCNC(=O)Nc3ccccc3)c2)c1`, the growth is 43.8% (inactive).

`CC(C)CCC[C@@H](C)[C@H]1CC[C@H]2[C@@H](Nc3ccc(O)cc3)CCC[C@]12C`: the growth was 67.6% (inactive). Regarding `COc1cc(-c2nn(-c3ccccc3)cc2-c2ccnc(NCCNS(=O)(=O)c3ccc(Cl)cc3)n2)ccc1Cl`, the growth was 32% (inactive). On to `CCCCn1c(=O)c2c(nc3n2CCCN3CCc2ccc(OCC(=O)NCCN(CC)CC)cc2)n(CCCC)c1=O`, for which the growth is 1.86% (active). Turning to `COC(=O)CCC1=C(C)C2=NC1=CC1=NC(=CC3=NC(=Cc4[nH]c(/c(=C(/C)O)c4C)=C2)C(C(C)=O)=C3C)C(C)=C1CCC(=O)OC`, the growth is 90.1% (inactive). Regarding `N[C@@H](CCCCNCC(=O)O)C(=O)O`, the growth is 85.4% (inactive). `O=C(c1ccc(Nc2nccc(NCCCCNc3ccnc4cc(Cl)ccc34)n2)cc1)N1CCCCC1`: the growth was 68% (inactive). In the case of `Cc1ccc(NCCN(C)C)c2c(=O)c3ccccc3sc12`, the growth is 37.6% (inactive). For `Cc1cc(NCCCCNc2ccnc3cc(Cl)ccc23)nc(Nc2ccc(C(=O)N3CCCC3)cc2)n1`, the growth was 62.6% (inactive). Turning to `CC(C)(C)n1cc(-c2ccnc(NCCCNS(=O)(=O)c3ccccc3)c2)c(-c2ccccc2)n1`, the growth is 39.7% (inactive).

`Fc1ccc(CNc2c3ccccc3nc3ccccc23)cc1F`: the growth was 9.78% (active). Still for that read-out and setting: the figure for `c1c[nH]c(CNC2CCCCC2)c1` is 91.3% (inactive). Consider `COc1cccc(-c2nn(-c3ccccc3)cc2-c2ccnc(NCCNC(=O)Nc3cccc(C(F)(F)F)c3)c2)c1`, for which the growth was 39.7% (inactive). Turning to `O=C(NCCCNc1cc(-c2cn(-c3ccccc3)nc2-c2cccc(O)c2)ccn1)c1ccc(F)cc1`, the growth was 29% (inactive). On the same count and under the same terms, for `Cc1cc(NCc2cc(Nc3ccnc4cc(Cl)ccc34)ccc2F)nc(Cl)n1` the value was 41.3% (inactive). For the compound `NC(=O)c1ccc[n+](Cc2ccc(Cl)cc2Cl)c1`, the growth is 99.8% (inactive).

As to `Cc1cc(Cl)nc(NCc2cc(Nc3ccnc4cc(Cl)ccc34)ccc2F)n1`, the growth was 63.3% (inactive). In the case of `COc1ccc(-c2ccc3c(c2)sc2nc(-c4ccc(F)cc4)cn23)cc1`, the growth is 76.8% (inactive). For `O=C(NCCCNc1cc(-c2cn(-c3ccccc3)nc2-c2cccc(O)c2)ccn1)c1ccccc1`, the growth is 31.1% (inactive). Regarding `FC(F)(F)c1cc(Nc2ccc3cc(OCCCN4CCOCC4)ccc3n2)ccc1Cl`, the growth is 36.4% (inactive).

As for `COC(=O)[C@]12CC[C@@H](C)[C@H](C)[C@@H]1C1=CC[C@@H]3[C@@]4(C)C(C=O)=C[C@@](C)(COC(C)=O)C4=CC[C@@]3(C)[C@]1(C)CC2`, the growth was 14.6% (inactive).
